Most compounds without a hit are left out; they make up all but 1.1% or so of the library.
ID4 binder = binders of human ID4 protein, primary screen, biochemical, small molecule microarray, single point; Flag-ID4 binding, fluorescence F/B; AID 624137, 2012; DNA-binding protein inhibitor ID-4 (Homo sapiens), P47928; hit rate 1.2% among 31,000; calls only; call rule not given here;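 note: a binder raises fluorescence above local background on the spot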
Target sequence (P47928 whole entry, looked up): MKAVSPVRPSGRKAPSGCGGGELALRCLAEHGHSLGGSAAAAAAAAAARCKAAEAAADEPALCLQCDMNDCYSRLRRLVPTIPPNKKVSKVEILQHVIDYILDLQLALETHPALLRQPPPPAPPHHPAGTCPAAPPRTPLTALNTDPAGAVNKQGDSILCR
STK33 kin inh = STK33 kinase inhibitors, primary screen, biochemical, luminescence, ADP-Glo, MBP substrate | Serine/threonine-protein kinase 33 (Homo sapiens), Q9BYT3 | inhibition, % at 12.5 µM | hit rate 0.44% among 27,000 | AID 2322, 2010; in the data active = inhibition above about 20%
Each line names hits and unclear results; the compound was inactive in the other large screens.

Cc1nnc(Nc2ccc(OCC(=O)N3CCN(c4ccccc4)CC3)cc2)c2ccccc12	none
O=C(Nc1sc2c(c1C(=O)NCC1CCCO1)CCCC2)c1ccc(Cl)cc1Cl (stereo unspecified)	none
COc1cccc(OCC(=O)Nc2ccc(-c3nc4ccccc4[nH]3)cc2)c1	ID4 binder active
CC(C)c1ccc(S(=O)(=O)NCc2cccnc2)cc1	none
O=C(Nc1ccccc1)N[C@H](Cc1ccccc1)Cn1cc(CN2C(=O)COC[C@H]2c2ccccc2)nn1	ID4 binder active (no result: STK33 kin inh)
CCOc1ccccc1C(=O)Nc1ccc(S(=O)(=O)Nc2nc(C)cc(C)n2)cc1	none
COc1cccc(S(=O)(=O)Nc2ccc(C(=O)Nc3ccc4c(c3)OCCO4)cc2)c1	none
CC1CNCCN1S(=O)(=O)c1cccc2cnccc12 (stereo unspecified)	none
CNC[C@@H]1Oc2ccc(NC(=O)Nc3c(C)noc3C)cc2CC(=O)N([C@@H](C)CO)C[C@@H]1C	none
C[C@H](CO)N1C[C@H](C)[C@@H](CN(C)Cc2ccccc2C(=O)O)Oc2ncc(C3=CCCCC3)cc2C1=O	ID4 binder active (no result: STK33 kin inh)
COC(=O)C(C)Sc1nnc2c3ccccc3n(Cc3ccccc3)c2n1 (stereo unspecified)	ID4 binder active
COc1ccc(N(C(C)C(=O)Nc2ccc(C(F)(F)F)cc2)S(C)(=O)=O)cc1 (stereo unspecified)	none
COc1ccc(-c2cc(C)nc(SCC(=O)Nc3cccc(Cl)c3Cl)n2)cc1	ID4 binder active
O=C(CN(C1CCCCC1)S(=O)(=O)c1ccc(Cl)cc1)Nc1ccc(F)cc1F	none
C[C@H]1CN([C@@H](C)CO)C(=O)Cc2cc(NC(=O)Nc3cccc4ccccc34)ccc2O[C@H]1CN(C)C	none (no result: ID4 binder)
Cn1c(=O)c2ccccc2n(CC(=O)Nc2ccccc2[N+](=O)[O-])c1=O	none
O=C(O)CCC(NC(=O)c1ccc(I)cc1)C(=O)O (stereo unspecified)	none
COC(=O)c1c2oc(c1C(=O)OC)C(=O)N[C@H](Cc1ccccc1)Cn1cc(nn1)CNC(=O)[C@H](Cc1ccccc1)NC(=O)N[C@@H](CO)CC2	ID4 binder active (no result: STK33 kin inh)
COC(=O)c1c2oc(c1C(=O)OC)C(=O)N(C)Cc1cn(nn1)C[C@@H](C)NC(=O)N[C@H](CO)CC2	none (no result: STK33 kin inh)
O=S(=O)(c1cccc2cnccc12)N1CCCNCC1	STK33 kin inh 41
Cc1cc(C)c(C)c(Oc2coc3cc(OCC(=O)Nc4ccccc4F)ccc3c2=O)c1	none
COC(=O)c1cn(CCCNC(=O)[C@H](Cc2ccccc2)NS(=O)(=O)c2ccc(C)cc2)nn1	ID4 binder active (no result: STK33 kin inh)
C[C@H](CO)N1C[C@H](C)[C@@H](CN(C)Cc2ccccc2F)Oc2ncc(C3=CCCCC3)cc2C1=O	none (no result: STK33 kin inh)
C[C@@H]1CN([C@H](C)CO)C(=O)c2cc(C3=CCCCC3)cnc2O[C@H]1CN(C)Cc1ccc(C(=O)O)cc1	ID4 binder active (no result: STK33 kin inh)
CN1CCN(C(=O)C2=C[C@@H](c3ccc4c(c3)OCO4)C[C@@H](OCCCCO)O2)CC1	ID4 binder active (no result: STK33 kin inh)
COC(=O)c1c2oc(c1C(=O)OC)C(=O)N(C)Cc1cn(nn1)C[C@H](Cc1ccccc1)NC(=O)N[C@H](CO)CC2	ID4 binder active (no result: STK33 kin inh)
COc1cc(/C=C2\Oc3cc(O)ccc3C2=O)ccc1O	STK33 kin inh 78 (no result: ID4 binder)
Cc1ccc([N+](=O)[O-])cc1NC(=O)CSc1nnnn1-c1ccccc1	none
Cc1cc(Cl)ccc1OC(C)C(=O)Nc1cccc(C(=O)O)c1 (stereo unspecified)	none
COc1cc(N)c(Cl)cc1C(=O)NC1CCN(Cc2ccccc2)CC1	none (no result: ID4 binder)
CNC[C@@H]1Oc2cc(Br)ccc2S(=O)(=O)N([C@H](C)CO)C[C@H]1C	none (no result: STK33 kin inh)
Cc1cccc(-c2nnc(SCC(=O)Nc3cc([N+](=O)[O-])ccc3C)o2)c1	none
COc1ccccc1NC(=O)CSc1nnnn1-c1c(C)cccc1C	none
COc1ccccc1OCC(=O)Nc1ccc(-c2nc3ccc(C)cc3[nH]2)cc1	none
O=C(NC1CCN(Cc2ccccc2)CC1)c1ccc(NS(=O)(=O)c2cccs2)cc1	ID4 binder active (no result: STK33 kin inh)
Cc1ccc(-n2c(SCC(=O)Nc3c(Cl)cccc3Cl)nnc2-c2ccncc2)cc1	none
COc1ccc2c(c1)OC/C(=C\c1ccc(OC)c(O)c1)C2=O	none (no result: ID4 binder)
O=C(O)c1cccc(CSc2nnc(-c3ccco3)o2)c1	ID4 binder active
CC(C(=O)Nc1cccc(Cl)c1)N(c1ccc(Cl)cc1)S(C)(=O)=O (stereo unspecified)	none
CNC[C@@H]1Oc2ccc(NC(=O)Nc3c(C)noc3C)cc2CC(=O)N([C@H](C)CO)C[C@H]1C	ID4 binder active (no result: STK33 kin inh)
COC(=O)c1cc(O)c(C(=O)c2c(O)cccc2C(=O)O)c(O)c1	STK33 kin inh 94
C[C@H]1CN([C@@H](C)CO)C(=O)c2cc(C3=CCCCC3)cnc2O[C@@H]1CN(C)Cc1ccccc1	none (no result: STK33 kin inh)
COC(=O)c1c2ccccc2c(C)c2ccccc12	none (no result: ID4 binder)
COC(=O)c1c(NC(=O)CN2C(=O)c3ccccc3S2(=O)=O)sc2c1CCCC2	none
COc1ccc(-c2cc(=O)[nH]c(SCC(=O)Nc3cccc(Cl)c3C)n2)cc1	none
CCn1c2ccccc2c2nnc(SCC(N)=O)nc21	none
CCn1c(SCC(=O)Nc2cc(C)c(C)cc2Br)nnc1-c1ccccc1F	none
Cc1nc(SCC(=O)Nc2cccc(C(=O)O)c2)[nH]c(=O)c1C	none
Cc1cc(C)nc(SCC(=O)Nc2cccc(C(=O)O)c2)n1	ID4 binder active
COC(=O)c1c2oc(c1C(=O)OC)C(=O)N[C@@H](Cc1ccccc1)Cn1cc(nn1)CNC(=O)[C@H](Cc1ccccc1)NC(=O)N[C@@H](CO)CC2	none (no result: STK33 kin inh)
COC(=O)c1cccc(O)c1C(=O)c1c(O)cc(C)cc1O	none
CNC[C@H]1Oc2cc(Br)ccc2S(=O)(=O)N([C@H](C)CO)C[C@H]1C	ID4 binder active (no result: STK33 kin inh)
Cc1ccc(S(=O)(=O)N[C@H](Cc2ccccc2)C(=O)CCl)cc1	none (no result: ID4 binder)
COc1cc(NC(=O)COc2ccccc2C)ccc1NC(=O)c1ccccc1Cl	none
CCN(CC(=O)Nc1ccccc1OC)S(=O)(=O)c1ccc(Cl)cc1	none
Cc1ccc(-c2csc3nnc(SCC(=O)c4ccc(Cl)c(Cl)c4)n23)cc1	none
CCc1c(O)nc(SC(C)C(=O)Nc2cccc(Cl)c2)[nH]c1=O (stereo unspecified)	none
CNC[C@@H]1Oc2cc(C#Cc3cccnc3)ccc2S(=O)(=O)N([C@@H](C)CO)C[C@H]1C	ID4 binder active (no result: STK33 kin inh)
COc1cc(OC)cc(-c2nnc(SCc3cccc(C(=O)O)c3)o2)c1	none
CNC[C@@H]1Oc2ccc(NC(=O)CCN3CCOCC3)cc2CC(=O)N([C@H](C)CO)C[C@H]1C	none
CCC(C)Cn1c(CCCO)nc2ccccc21 (stereo unspecified)	none
Cc1c(C(=O)C2C(=O)C(=O)N(Cc3cccnc3)C2c2ccccn2)cnn1-c1ccccc1 (stereo unspecified)	ID4 binder active
O=C(N[C@@H](Cc1ccccc1)Cn1cc(CN2C(=O)COC[C@H]2c2ccccc2)nn1)c1ccccc1	none (no result: STK33 kin inh)
CNC[C@@H]1Oc2cc(C#Cc3ccccc3)ccc2S(=O)(=O)N([C@H](C)CO)C[C@H]1C	none (no result: STK33 kin inh)
CCOc1ccccc1C(=O)Nc1ccc(S(=O)(=O)Nc2ccccn2)cc1	STK33 kin inh 24
CCC(Sc1nnc2c3ccccc3n(C)c2n1)C(=O)Nc1cccc2ccccc12 (stereo unspecified)	none
Cc1c(C(=O)C2C(=O)C(=O)N(Cc3cccnc3)C2c2cccs2)cnn1-c1ccccc1 (stereo unspecified)	none
O=C(C1=C[C@@H](c2ccc3c(c2)Cc2ccccc2-3)C[C@@H](OCCCCO)O1)N1CCN(Cc2ccc3c(c2)OCO3)CC1	none
